Growth data for 39 compounds are collected here from PubChem BioAssay (NCI).

Values joined by “and” are separate entries in the source; they are usually repeats but may differ in a detail not shown here. Identical values can stand only once. This is part of a sample that, as a whole, favours compounds with a hit. Of some 83,000 tested, about 20% had one in any assay.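 Plates (96-well) were seeded with cells, treated with compound at one concentration, and incubated for 48 hours before percent growth was determined.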 Active and inactive are the calls of the source. How the source made its calls: active means growth percent below 10; inactive means the rest.

The experiment deals with HL-60(TB) leukemia. Put plainly: NCI-60 one-dose screen, 48 h (100 = growth as untreated, 0 = no growth, -100 = all killed). To be noted: 10 µM unless noted.
Regarding `COc1ccc(Nc2nc(SCC(C)C)nc(-c3ccc(F)cc3)c2C#N)cc1`, the growth was 38.4% (inactive).

On to `C/C(=N\O)C1(O)CCCCC1`, for which the growth was 83.6% (inactive).

In the case of `N=C(N=C(N)N)N1CCOCC1`, the growth is 100% (inactive) and 99.1% (inactive).

As for `CC(=O)N1N=C(c2ccc(C(F)(F)F)c(F)c2)CC1c1[nH]c(C)c(C(=O)NCC(F)(F)F)c1C` (centres undefined), the growth was 111% (inactive).

Turning to `CCN(CC)c1ccc(/C=C/c2ccc3cc(C)ccc3[n+]2CC)cc1`, the growth was -41.5% (active).

For the compound `Oc1c(Cl)cc(Cl)c(Cl)c1CNCCNCc1c(O)c(Cl)cc(Cl)c1Cl`, the growth was -10.5% (active).

In the case of `O=[N+]([O-])c1cc(S(=O)(=O)c2ccc(F)c([N+](=O)[O-])c2)ccc1F`, the growth is 59.9% (inactive).

With `CN(CCn1sc(=O)n(Cc2ccccc2)c1=O)Cc1ccc2c(Cl)cc(Cl)c(O)c2n1`, the growth was 40.7% (inactive).

Take `CCCCN(CCCC)CC(C)(C)C(O)c1ccc(OC)c2ccccc12` (centres undefined): the growth was 56.3% (inactive).

Regarding `COc1cc2nc(Cl)nc(Nc3cccc(C(=O)/C=C/c4ccc(Br)cc4)c3)c2cc1OC`, the growth is 77.8% (inactive).

Regarding `Ic1ccc2[nH]cc(SSc3c[nH]c4ccc(I)cc34)c2c1`, the growth is -21.7% (active).

Consider `O=C(Nc1ccc(CN2CCOCC2)cc1)c1ccc(-c2cc(Cl)ccc2Cl)o1`, for which the growth is 28.8% (inactive).

As to `COc1ccc(-c2nocc2-c2cccs2)cc1`, the growth was 115% (inactive).

`Nc1nc2c(c3cnccc13)C(c1cccc(Br)c1)Cc1cnccc1-2` (centres undefined): the growth is 3.01% (active).

Regarding `COc1ccc(NC(=O)CSc2nc(C)c(C(C)=O)n2-c2ccc(Cl)cc2)cc1`, the growth is 103% (inactive).

Regarding `COC(=O)[C@]12CC[C@@H](C(/C=C/c3cccnc3)=N/O)[C@@H]1[C@H]1CC[C@@H]3[C@@]4(C)CC(=C/c5cccnc5)/C(=N/O)C(C)(C)[C@@H]4CC[C@@]3(C)[C@]1(C)CC2`, the growth is 2.86% (active).

With `c1ccc(Cc2nn3cc(-c4ccccc4)nc3s2)cc1`, the growth was 68% (inactive).

Regarding `OCCSc1ccc(Cl)cc1`, the growth is 131% (inactive) and 90.3% (inactive).

For the compound `CC[C@]1(O)C[C@@H]2CN(Cc3c([nH]c4ccccc34)[C@@](C(=O)OC)(c3cc4c(cc3OC)N(C)[C@H]3[C@@](O)(C(=O)OC)[C@H](OC(C)=O)[C@]5(CC)[C@@H]6C[C@@H]6CN6CC[C@]43[C@@H]65)C2)C1`, the growth is -36.5% (active).

Consider `O=c1ccn(-c2ncnc3nc[nH]c23)cc1`, for which the growth is 92.7% (inactive).

With `COc1ccc(Cc2nc3cc(OC)c(OC)cc3c(=O)[nH]2)cc1`, the growth is 16.4% (inactive).

With `COc1ccc(-c2ccc(NC(=O)Nc3cccc(C(F)(F)F)c3)c(C)n2)cc1`, the growth is 49.7% (inactive).

`COc1cc(C2NC(c3ccc(Cl)cc3)C(C)C(=NC(=O)c3cnccn3)C2C)cc(OC)c1OC` (centres undefined): the growth is 98.4% (inactive).

Consider `Cc1ccc(-c2cc(O)c(-c3ccc(C)cc3C)cc2O)c(C)c1`, for which the growth was 21.2% (inactive).

For the compound `COc1cccc2cc(-c3cc4ccccc4[nH]3)c(=NC(=O)c3ccc(Cl)cc3)oc12`, the growth was 72.1% (inactive).

Consider `NNCCc1ccccc1`, for which the growth was 107% (inactive) and 98.2% (inactive).

As to `COc1ccc(C2C=C(c3ccc(OC)c(OC)c3)N=C3SC=C(C)N32)c(Br)c1` (centres undefined), the growth was 101% (inactive).

Consider `COc1cc(CNCCN2C(=O)c3ccc4c5c(ccc(c35)C2=O)C(=O)N(CCNCc2cc(OC)c(OC)c(OC)c2)C4=O)cc(OC)c1OC`, for which the growth was -48.7% (active).

`CCO/C=N/C1=C(C#N)C(c2ccc(OC)cc2)c2sc3c(F)cccc3c2O1` (centres undefined): the growth was -9.87% (active).

Consider `CCCCCCCCCCCCCCCCNC(=O)Nc1ccc2ccccc2c1`, for which the growth was 95% (inactive).

Turning to `Cc1cc(C)c(N)c(Br)c1`, the growth was 97.9% (inactive) and 69% (inactive).

Consider `N#Cc1ccc(NC(=O)Nc2cccc(C#N)c2)cc1`, for which the growth was 68.6% (inactive).

On to `COc1cc(/C=C/c2ccccc2)cc(OC)c1`, for which the growth was 96.2% (inactive).

For the compound `Cc1ccccc1/C=C1\CN(C(=O)OC(C)(C)C)C/C(=C\c2ccccc2C)C1=O`, the growth is 40.6% (inactive).

Consider `CNC(=O)c1c(NC(=O)c2ccc(C(F)(F)F)cc2)sc2c1CCC(=O)C2`, for which the growth is -16.5% (active).

As to `CCCCCn1sc(=O)n(Cc2ccc(CNC(=O)OCc3ccc4cccc(O)c4n3)cc2)c1=O`, the growth is -13.5% (active).

As for `COc1ccc(-c2nn(-c3cccc(Cl)c3)cc2-c2c(C#N)c(=O)n3[nH]c(-c4ccccc4)nc3c2C#N)cc1`, the growth was 79.9% (inactive).

Take `CCCCCCCCCCCCc1ccc([N+](CC)(CC)CC)cc1`: the growth is -10.9% (active).

Regarding `CC(=O)c1cc2c(N)c(C(=O)Nc3cncc4ccccc34)sc2nc1C`, the growth was 91.6% (inactive).
